The nature of assay [1]: qHTS assay to test for compound auto fluorescence at 535 nm (green) in HEK293 cells (AID 720680).
A short description of assay [2]: qHTS assay to test for compound auto fluorescence at 460 nm (blue) in HEK293 cell free culture (AID 720681). The method in brief: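 Blue fluorescence (Ex 405/Em 460 nm, triamterene-equivalent) was read immediately after pin transfer of compound or DMSO into medium (DMEM, 10% FBS) without cells.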
Assay [3] in a line: qHTS assay to test for compound auto fluorescence at 535 nm (green) in HEK293 cell free culture (AID 720682). The procedure, abridged: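 Read-out: 485/535 nm fluorescence intensity, calibrated against fluorescein. Medium only (DMEM + 10% FBS, no cells); test compound or DMSO vehicle added by pintool before plate reading.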
The nature of assay [4]: qHTS assay to test for compound auto fluorescence at 590 nm (red) in HEK293 cell free culture (AID 720683). The procedure, abridged: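 Red-channel autofluorescence of compounds in culture medium (DMEM, 10% FBS), no cells, measured at 540/590 nm. Rose Bengal sodium is the reference fluorophore for equivalence.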
A short description of assay [5]: qHTS assay to test for compound auto fluorescence at 590 nm (red) in HepG2 cell free culture (AID 720684). The method in brief: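 Plate contents were MEM with 10% FBS plus test compound or DMSO, no cells. Fluorescence was recorded with 540 nm excitation and 590 nm emission.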
The nature of assay [6]: qHTS assay to test for compound auto fluorescence at 460 nm (blue) in HepG2 cell free culture (AID 720685). The procedure, abridged:
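Compound (23 nL) or DMSO pinned into cell-free MEM with 10% FBS; blue fluorescence read at 405/460 nm excitation/emission, expressed as auto-fluorescence equivalency to triamterene.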

Assay [7] is described as follows: qHTS assay to test for compound auto fluorescence at 535 nm (green) in HepG2 cell free culture (AID 720686).
Assay [8] can be described thus: qHTS assay to test for compound auto fluorescence at 460 nm (blue) in HepG2 cells (AID 720687). The procedure, abridged:
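Blue-channel autofluorescence (Ex/Em 405/460 nm, triamterene-equivalent) was measured after 1 hr compound exposure at 37 C, 5% CO2. Cells were HepG2, plated overnight at 37 C in MEM plus 10% FBS.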

Assay [9] deals with Glucocorticoid receptor (Homo sapiens) (UniProt P04150). Description: qHTS assay to identify small molecule agonists of the glucocorticoid receptor (GR) signaling pathway (AID 720691; active means well fitted activation curve with a large enough effect in the signal ratio in the repeat runs, not every such curve was filed as active; the % refers to the signal ratio). The method in brief:
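GR-bla HeLa cells (beta-lactamase reporter under glucocorticoid response element) were plated 4 h at 37 C/5% CO2, given compounds in DMSO, and incubated 18 h at 37 C. LiveBLAzer B/G FRET substrate was added for 2 h at room temperature, then fluorescence intensity read.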

Assay [10] has the same target. Description: qHTS assay to identify small molecule antagonists of the glucocorticoid receptor (GR) signaling pathway (AID 720692; active means well fitted inhibition curve with a large enough effect in the signal ratio in the repeat runs, not every such curve was filed as active; the % refers to the signal ratio). The method in brief: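 GR-bla HeLa cells (beta-lactamase reporter under glucocorticoid response element) were pre-plated 4 h at 37 C, treated with compounds plus 5 nM dexamethasone (final) for 18 h, then read by LiveBLAzer B/G FRET fluorescence after 2 h.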

The nature of assay [11]: qHTS assay to identify small molecule antagonists of the glucocorticoid receptor (GR) signaling pathway - cell viability counter screen (AID 720693). Further: nearly all actives have a fitted effect of over 55% in size.
Assay [12] can be described thus: qHTS assay for identifying genotoxic compounds that show differential cytotoxicity against isogenic chicken DT40 cell lines with known DNA damage response pathways - wild type cell line (AID 743012). Further: nearly all actives have a fitted effect of over 60% in size. Further: potency means the concentration at half of the fitted maximal effect. The procedure, abridged: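 Parental DNA repair-proficient DT40 cells, 300 per well, were pre-incubated ~0.5 h at 37 C/5% CO2, pin-dosed with compounds in DMSO, then incubated 40 h. Viability was read as CellTiter-Glo luminescence after 30 min at room temperature.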

Assay [13] can be described thus: qHTS assay to identify small molecule antagonists of the androgen receptor (AR) signaling pathway - cell viability counter screen (AID 743033; further: nearly all actives have a fitted effect of over 45% in size).
The nature of assay [14]: qHTS assay to identify small molecule antagonists of the androgen receptor (AR) signaling pathway using the MDA cell line - cell viability counter screen (AID 743041; further: nearly all actives have a fitted effect of over 45% in size). The method in brief:
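R1881-driven MDA-kb2 AR-luc cells, 3,000/well, were dosed with library compounds for 16 h; cell health came from CellTiter-Fluor fluorescence in the reporter wells.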

Assay [15] is described as follows: qHTS assay for identifying genotoxic compounds that show differential cytotoxicity against isogenic chicken DT40 cell lines with known DNA damage response pathways - Rev3 mutant cell line (AID 743014). Further: nearly all actives have a fitted effect of over 55% in size.
Assay [16] is described as follows: qHTS assay for identifying genotoxic compounds that show differential cytotoxicity against isogenic chicken DT40 cell lines with known DNA damage response pathways - Rad54/Ku70 mutant cell line (AID 743015). Further: nearly all actives have a fitted effect of over 60% in size. Further: potency means the concentration at half of the fitted maximal effect.
Assay [17] has as its target Androgen receptor (Homo sapiens) (UniProt P10275). Description: qHTS assay to identify small molecule antagonists of the androgen receptor (AR) signaling pathway (AID 743035; active means well fitted inhibition curve with a large enough effect in the signal ratio in the repeat runs, not every such curve was filed as active; the % refers to the signal ratio). The method in brief:
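HEK293 cells stably carrying a UAS-driven beta-lactamase reporter (AR-UAS-bla GripTite) were plated for 4 h at 37C, then given compound and the agonist R1881 and incubated 16 h. Reporter activity was read by LiveBLAzer B/G FRET fluorescence after 2 h at room temperature.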

For assay [18] the target is unchanged. Description: qHTS assay to identify small molecule agonists of the androgen receptor (AR) signaling pathway (AID 743036; active means well fitted activation curve with a large enough effect in the signal ratio in the repeat runs, with a control signal flat, not every such curve was filed as active; the % refers to the signal ratio). The method in brief: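 HEK293 cells stably carrying a UAS-driven beta-lactamase reporter (GeneBLAzer AR-UAS-bla-GripTite) were plated at 2,000 cells/well, rested 4 h at 37C, then exposed to compounds in DMSO for 16 h. LiveBLAzer B/G FRET substrate was added for 2 h at room temperature; fluorescence read.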

Assay [19] has the same target. Description: qHTS assay to identify small molecule agonists of the androgen receptor (AR) signaling pathway using the MDA cell line (AID 743040; further: nearly all actives have a fitted effect of over 20% in size). The method in brief: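 After a 5 h incubation at 37C and 0% CO2, MDA-kb2 reporter cells were dosed with compounds in DMSO and kept 16 h under the same conditions. Luciferase activity was then read as luminescence with ONE-Glo.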

Assay [20] shares this target. Briefly: qHTS assay to identify small molecule antagonists of the androgen receptor (AR) signaling pathway using the MDA cell line (AID 743042; further: nearly all actives have a fitted effect of over 55% in size). The method in brief: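 Antagonist mode: compounds plus R1881 agonist added to MDA-kb2 AR-luc cells, incubated 16 h at 37C. Luciferase reporter luminescence quantified, with multiplexed CellTiter-Fluor readout for cell viability.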

Consider 14 compounds from PubChem BioAssay (Tox21).

Unmarked numbers belong to inactive results. Inconclusive results are not listed. The source made the active and inactive calls. Unless noted, the call rests on the fitted dose curve; in most records, active means well fitted curve in the direction sought with a large enough effect in the repeat runs; inconclusive means weak or mixed curves; inactive means no such curve, though single readings can be large; an effect the other way counts as inactive or inconclusive.
On the % scale 0 is the no-effect control and ±100 the full control effect.

Sequence of Glucocorticoid receptor (Homo sapiens) (P04150 whole entry, looked up): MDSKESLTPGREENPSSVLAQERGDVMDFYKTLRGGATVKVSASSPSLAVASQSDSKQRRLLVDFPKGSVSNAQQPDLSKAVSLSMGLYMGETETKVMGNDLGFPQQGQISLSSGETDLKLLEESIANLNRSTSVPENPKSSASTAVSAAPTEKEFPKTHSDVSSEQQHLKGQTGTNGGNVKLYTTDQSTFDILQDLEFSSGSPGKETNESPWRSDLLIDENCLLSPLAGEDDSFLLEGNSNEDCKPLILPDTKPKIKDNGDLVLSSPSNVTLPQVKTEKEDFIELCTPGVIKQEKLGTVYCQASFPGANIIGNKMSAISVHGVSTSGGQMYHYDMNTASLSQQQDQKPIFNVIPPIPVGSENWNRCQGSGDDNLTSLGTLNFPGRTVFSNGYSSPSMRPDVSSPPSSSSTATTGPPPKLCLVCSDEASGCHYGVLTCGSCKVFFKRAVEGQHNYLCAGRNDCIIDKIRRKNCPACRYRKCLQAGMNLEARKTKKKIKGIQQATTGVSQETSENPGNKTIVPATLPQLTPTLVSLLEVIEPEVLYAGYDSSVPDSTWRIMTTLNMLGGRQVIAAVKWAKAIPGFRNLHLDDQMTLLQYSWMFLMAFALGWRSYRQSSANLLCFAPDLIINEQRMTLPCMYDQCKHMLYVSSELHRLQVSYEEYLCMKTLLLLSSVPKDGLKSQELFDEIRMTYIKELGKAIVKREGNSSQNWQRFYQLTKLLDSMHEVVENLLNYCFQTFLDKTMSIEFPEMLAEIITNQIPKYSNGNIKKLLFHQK
Sequence of Androgen receptor (Homo sapiens) (P10275 whole entry, looked up): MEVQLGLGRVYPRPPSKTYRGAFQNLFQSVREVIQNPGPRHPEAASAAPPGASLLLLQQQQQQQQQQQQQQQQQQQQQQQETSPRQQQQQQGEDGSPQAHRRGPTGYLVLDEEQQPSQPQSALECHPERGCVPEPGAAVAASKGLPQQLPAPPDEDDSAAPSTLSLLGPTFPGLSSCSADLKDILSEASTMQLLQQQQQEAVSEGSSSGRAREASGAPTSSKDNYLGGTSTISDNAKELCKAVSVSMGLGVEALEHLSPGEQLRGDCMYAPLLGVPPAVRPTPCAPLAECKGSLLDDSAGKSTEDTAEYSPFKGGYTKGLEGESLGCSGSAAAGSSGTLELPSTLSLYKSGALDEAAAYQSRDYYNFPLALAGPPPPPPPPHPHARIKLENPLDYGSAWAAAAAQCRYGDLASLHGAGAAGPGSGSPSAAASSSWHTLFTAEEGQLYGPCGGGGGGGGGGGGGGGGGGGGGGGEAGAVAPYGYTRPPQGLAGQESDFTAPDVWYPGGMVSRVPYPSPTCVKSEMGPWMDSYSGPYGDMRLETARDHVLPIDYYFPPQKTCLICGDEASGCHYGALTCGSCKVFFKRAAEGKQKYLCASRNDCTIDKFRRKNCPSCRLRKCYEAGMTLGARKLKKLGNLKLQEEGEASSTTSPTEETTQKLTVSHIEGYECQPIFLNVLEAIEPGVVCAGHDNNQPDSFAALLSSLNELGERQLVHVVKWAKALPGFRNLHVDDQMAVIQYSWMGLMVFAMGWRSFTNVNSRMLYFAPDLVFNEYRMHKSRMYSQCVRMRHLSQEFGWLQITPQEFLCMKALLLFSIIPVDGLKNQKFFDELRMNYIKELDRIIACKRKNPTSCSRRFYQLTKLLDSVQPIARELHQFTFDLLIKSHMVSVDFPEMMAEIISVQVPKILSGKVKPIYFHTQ

`CNC(=O)C(c1ccccc1)c1ccccc1`: the outcome in [1], in assay [2], in assay [3], in assay [4], in assay [5] and in assay [6] was inactive. For the same compound, the compound was called inactive in assay [7], in [8], in assay [10], in assay [13] and in assay [14]. Further, the Potency result in [9] and in [11] was “inactive” throughout. For the same compound, the Potency in [12] is 61.1 µM (active).
Consider `C=CCCCCCCCCCCC`, for which, in [1], the fluorescence, % of fluorescein was 0.0165% [at 3.72 µM]. For the same compound, the fluorescence, % of fluorescent control was -0.158% [at 3.72 µM] in assay [2], -0.0144% [at 3.72 µM] in assay [4], 0.0228% [at 3.72 µM] in assay [6] and -0.017% [at 3.72 µM] in assay [8]. The activity change is 0.0052% [at 3.72 µM] in assay [3] and 4.86% [at 8.47 µM] in assay [19]. Moreover, the fluorescence, % of Rose Bengal in assay [5] was 0.0242% [at 3.72 µM]. Moreover, in [7], the fluorescence, % of fluorescein control is 0.0296% [at 3.72 µM]. Also, the figures for the activation in assay [9] and in assay [18] were -0.645% [at 6.9 µM] and -0.154% [at 6.9 µM], respectively. For the same compound, the activity change, negative = inhibition is -6.37% [at 7.04 µM] in [10], -3.92% [at 7.04 µM] in [17] and 17.6% [at 8.47 µM] in assay [20]. Moreover, the figures for the viability change, negative = cytotoxic in [11] and in [14] were 4.18% [at 7.04 µM] and -1.53% [at 8.47 µM], respectively. In addition, the activity, negative = cytotoxicity in [15] was 4.5% [at 8.53 µM]. Moreover, the figures for the activity change, negative = cytotoxicity in [16] and in assay [13] were -12.6% [at 8.55 µM] and -0.32% [at 7.04 µM], respectively.
Consider `CCCCC/C=C/CC(=O)OC`, for which the compound was called inactive in [1], in [2], in [3], in [4], in assay [5] and in assay [6]. Also, the outcome in [7], in [8], in assay [10], in assay [13] and in assay [14] was inactive. The Potency result in assay [9], in assay [11] and in assay [12] was “inactive” throughout.
On to `FC(F)(F)c1ccc(Cl)cc1Cl`, for which the outcome in assay [1], in assay [2], in assay [3], in assay [4], in assay [5] and in assay [6] was inactive. In addition, the compound was called inactive in assay [7], in [8], in assay [10], in [13] and in [14]. Further, the Potency entry in [9], in assay [11], in [12] and in assay [15] was “inactive” throughout.
In the case of `COc1ccc(N=Nc2cc(C)c(N=Nc3ccc(S(=O)(=O)O)cc3)cc2OC)cc1`, the result in [1], in assay [2], in [3], in assay [4], in assay [5] and in assay [6] was inactive. Also, the call in assay [7], in assay [8], in assay [10], in assay [13] and in assay [14] was inactive. The Potency entry in assay [9], in assay [11], in [12] and in assay [15] was “inactive” each time.
Take `O=C(Nc1cccc(C2=NCCN2)c1)Nc1cccc(C2=NCCN2)c1`: the call in assay [1], in [2], in assay [3], in assay [4], in assay [5] and in assay [6] was inactive. Also, the compound was called inactive in [7], in [8], in assay [13] and in [14]. Besides, the Potency entry in assay [9] and in assay [11] was “inactive” each time. The Potency was 11.9 µM (active) in [12] and 18.8 µM (active) in assay [16].
Take `CCCCCCCCCCCCCCCCI`: the fluorescence, % of fluorescein in assay [1] was 0.0243% [at 18.6 µM]. Besides, the fluorescence, % of fluorescent control is -0.0222% [at 18.6 µM] in assay [2], 0.0155% [at 18.6 µM] in assay [4], -0.142% [at 18.6 µM] in assay [6] and 0.151% [at 18.6 µM] in [8]. In addition, the activity change in assay [3] was -0.0077% [at 18.6 µM]. Further, the fluorescence, % of Rose Bengal in assay [5] was -0.0349% [at 18.6 µM]. In addition, the fluorescence, % of fluorescein control in assay [7] is 0.0097% [at 18.6 µM]. The Potency result in assay [11], in [12], in [15], in [16] and in assay [17] was “inactive” throughout. In addition, the compound was called inactive in [13], in [18], in assay [19], in [14] and in assay [20].
Turning to `CC(C)=CC(C)(C)C`, the result in assay [1], in assay [2], in [3], in [4], in assay [5] and in assay [6] was inactive. Also, the compound was called inactive in [7], in assay [8], in assay [13] and in assay [14]. Moreover, the Potency entry in assay [9], in assay [11], in [12], in assay [15] and in [16] was “inactive” throughout.
Regarding `C=C(C)C(=O)OCCCCCCOC(=O)C(=C)C`, the compound was called inactive in assay [1], in assay [2], in assay [3], in [4], in assay [5] and in assay [6]. The compound was classed as inactive in assay [7], in assay [8], in assay [13] and in assay [14]. Besides, the Potency entry in [9], in assay [11], in [12], in [15] and in assay [16] was “inactive” throughout.
For the compound `C=CCOC(=O)c1ccc(C(=O)OCC=C)c(C(=O)OCC=C)c1`, the compound was classed as inactive in [1], in assay [2], in assay [3], in [4], in [5] and in [6]. The outcome in assay [7], in assay [8], in assay [13] and in [14] was inactive. In addition, the Potency entry in assay [9] and in assay [11] was “inactive” each time.
Turning to `c1ccc(CNc2ncnc3nc[nH]c23)cc1`, the call in assay [1], in assay [2], in assay [3], in assay [4], in assay [5] and in assay [6] was inactive. The call in assay [7], in assay [8], in [13] and in assay [14] was inactive. Moreover, the Potency entry in assay [9] and in assay [11] was “inactive” each time. Further, the Potency in assay [16] was 48.6 µM (active).
With `NC(=O)C1(N2CCCCC2)CCN(CCCC(=O)c2ccc(F)cc2)CC1`, the result in [1], in assay [2], in assay [3], in [4], in [5] and in assay [6] was inactive. The result in [7], in assay [8], in [13] and in assay [14] was inactive. In addition, the Potency result in assay [9] and in [11] was “inactive” each time.
As for `CC(=O)Nc1ccc(C)cc1`, the call in assay [1], in assay [2], in assay [3], in [4], in assay [5] and in assay [6] was inactive. For the same compound, the compound was called inactive in assay [7], in [8], in assay [13] and in assay [14]. Moreover, the Potency result in assay [11], in assay [12], in assay [15] and in assay [16] was “inactive” in each case.
In the case of `CCCCC[Si](OCC)(OCC)OCC`, the outcome in [1], in assay [2], in assay [3], in assay [4], in assay [5] and in [6] was inactive. For the same compound, the call in assay [7], in [8], in [13], in [18], in assay [19] and in assay [14] was inactive. Moreover, the call in assay [20] was inactive. Besides, the Potency result in assay [9], in assay [11], in assay [12] and in [15] was “inactive” throughout.
